Screening results deposited in PubChem BioAssay by National Center for Advancing Translational Sciences (NCATS).
Shown are actives, neighbours in structure and some others; about 7.1% of the full set was active somewhere.
PINK1 modulator = A Quantitative High throughput Screen to Identify Chemical Modulators of PINK1 Expression; PINK1 immunofluorescence, high-content cytometry, 24 h; Potency, µM (series often up to 76.6 µM), without a hit: at the highest dose activation (PINK1 increase), usual class: activators; 410,000 compounds, 0.2% hits; active = well fitted activation curve with a large enough effect; inconclusive = small, poorly fitted or top-dose-only effect; cell line not stated here; note: potency is the fitted concentration of half-maximal effect; % of control where 0% means no effect; nearly all actives have a fitted effect of over 65% in size
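Measures PINK1 amount and localization on or inside mitochondria by immunofluorescence. Stable cells get compounds at 5 concentrations for 24 hours before fixation and staining; CCCP controls included.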
IL-1B inflam inh = qHTS for Inhibitors of Inflammasome Signaling: IL-1-beta AlphaLISA Primary Screen; activity change, % at 57.5 µM; AID 743279, 2014; 360,000 compounds, 4.7% hits; THP-1 LPS/ATP IL-1B secretion, AlphaLISA, 16 h; active compounds read low; in the data active = activity change below about -50%; inconclusive = mostly about -30% to -49%; note: % is set by controls: 0 for no effect and ±100 for the full control effect
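THP-1 cells pretreated 1 hr with compounds (up to 57.5 uM final), then stimulated with LPS (250 ng/mL final) plus ATP (1.25 mM final); secreted IL-1B measured by AlphaLISA after 16 hr, decreased signal indicating inhibition.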
MCF10A rerep = A quantitative high throughput screen for small molecules that induce DNA re-replication in MCF 10a normal breast cells; MCF 10A DNA re-replication, Hoechst nuclear intensity, 48 h; Potency, µM (highest dose often 46.1 µM), for inactives: at the top dose activity, positive = re-replication, hits mostly activators; 350,000 compounds, 2.9% hits; note: potency is the fitted concentration of half-maximal effect; % of control where 0% means no effect; nearly all actives have a fitted effect of over 50% in size
SW480 rerep = A quantitative high throughput screen for small molecules that induce DNA re-replication in SW480 colon adenocarcinoma cells; SW480 DNA re-replication, Hoechst DNA content imaging, 48 h; Potency, µM (series often up to 46.1 µM), for the others: at the highest dose re-replication activation, actives largely listed as activators; 340,000 compounds, 1.8% hits; AID 624297, 2012; note: potency is the fitted concentration of half-maximal effect; % of control where 0% means no effect; nearly all actives have a fitted effect of over 55% in size
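Image-based DNA-content assay: after two days of treatment, nuclei were labelled with the DNA dye Hoechst and imaged, and hits were compounds raising the count of nuclei showing high fluorescence intensity.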
ATXN2 expr inh = Primary qHTS for Inhibitors of ATXN expression. Potency, µM (series often up to 57 µM), without a hit: top-dose activity change, negative = inhibition, hits mostly inhibitors. AID 1745845, 2022. HEK-293 ATXN2-luciferase reporter, luminescence, 24 h. 360,000 compounds, 0.72% hits; note: potency is the fitted concentration of half-maximal effect; % is set by controls: 0 for no effect and ±100 for the full control effect; nearly all actives have a fitted effect of over 55% in size
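qHTS (up to 57 uM final) was run with 24 h compound exposure of reporter cells at 37 °C. Each well was multiplexed: SteadyGlo luminescence measured ATXN2-luciferase expression after a fluorogenic Gly-Phe-AFC viability readout (25 uM final).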
S2 tox = Viability Counterscreen for Primary qHTS for Inhibitors of ATXN expression | Potency, µM (series often up to 56.7 µM), most hits filed as cytotoxic | 400,000 compounds, 0.49% hits | S2 cells (HEK-293 line with an ATXN2-luciferase reporter) viability, CellTiter-Fluor protease fluorescence, 24 h | AID 651635, 2014; note: potency is the fitted concentration of half-maximal effect; nearly all actives have a fitted effect of over 40% in size
An asterisk follows results filed as active; i = inactive; ? = inconclusive; nt = no result given; [ ] = remark or other dose. Unless noted, calls come from the whole dose curve; as a rule, active = well fitted curve in the direction sought with a large enough effect; inconclusive = small, poorly fitted or top-dose-only effect, or another doubt; inactive = no such curve, though single readings can be large; an effect the other way counts as inactive or inconclusive.

SMILES	PINK1 modulator	IL-1B inflam inh	MCF10A rerep	SW480 rerep	ATXN2 expr inh	S2 tox
COc1cc(SC)ccc1C(=O)Nc1ccc(C)cc1C	0.0%	0.0	?	0.6%	56.1%	?
CC(NC(=O)CCc1nnc(-c2ccc(-c3ccccc3)cc2)o1)c1nc2ccccc2[nH]1 (configuration not stated)	0.9%	?	?	12.7%	3.77µM*	i
CC(C)c1ccc(CNCCSc2nnnn2-c2ccccc2)cc1	0.2%	nt	nt	nt	-13.6%	i
CC(C)(C)c1nc(N2CCN(C(=O)c3ccco3)CC2)c2nnn(Cc3ccccc3)c2n1	?	-51.8*	8.2µM*	?	-35.1%	i
O=C(NCC1CCC2(CCN(Cc3cc4ccccc4o3)CC2)O1)c1ccccc1 (configuration not stated)	3.5%	nt	nt	nt	nt	i
Cc1ccc(N(C)S(=O)(=O)c2ccc(-c3cc(C)no3)s2)cc1	3.9%	3.8	9.2µM*	?	nt	i
COc1ccc(NCc2ccc3c(c2)OCO3)cc1Cl	1.3%[38.3 µM]	-93.4*	2.3%	1.5%	49.4%	i
CCCCNC(=S)N/N=C1\C(=O)c2cccc3cccc1c23	8.9%	-8.6	11.6%	0.3%	-8.9%	i
COc1ccc(-c2ccc(C(=O)NCc3ccco3)c3occc23)c(C)c1	4.3%	-53.2*	nt	nt	-8.4%	i
CCN1C(=O)[C@H]2[C@@H](c3ccc(-c4ccccc4)c(OC)c3)N[C@@](Cc3ccccc3)(C(=O)OC)[C@H]2C1=O	0.6%	15.7	-6.3%	0.2%	5.5%	i
CC1CN(C(=O)c2ccc(-c3cccc(C(F)(F)F)c3)o2)CC(C)O1 (configuration not stated)	-0.6%	-56.2*	14.2%	2.6%	-26.6%	i
CC(=O)N1CCN(C(=O)c2cc(C)oc2C)CC1	2.2%	13.4	?	-0.3%	-3.7%	i
CCN(CC)c1ccc(/C=N/N2CC(=O)NC2=S)cc1	39.8µM*	8.3	?	?	0.9%	i
COC(=O)c1nn(-c2ccc(OC)cc2)c(=O)c2c(N)sc(C)c12	-3.1%	-1.1	-3.7%	29.1µM*	7.3%	i
CC(C)C(=O)NC(c1ccc(N(C)C)cc1)c1ccc2cccnc2c1O (configuration not stated)	-0.4%	nt	nt	nt	nt	nt
CNC(=O)Nc1cccc(-c2cc(-c3c(Cl)cccc3Cl)no2)c1	1.7%	-79.1*	?	3.7%	-10.3%	i
Cc1ccc2c(c1)N(C(=O)NC1CCCCC1)C(C)(C)CC2C (configuration not stated)	14.0%[38.3 µM]	13.8	9.2µM*	?	10.3%	i
Cc1ccc(S(=O)(=O)Nc2ccc3cn[nH]c3c2)cc1C	0.7%	-6.1	10.6%	2.5%	1.5%	i
Cc1cc2nc(CCN(C(=S)NCC(C)C)C3CCCC3)[nH]c2cc1C	4.3%[38.3 µM]	-65.8*	3.4%	-1.6%	?	?
CS(=O)(=O)N1CCN(c2nnc(-c3ccccc3)c3ccccc23)CC1	-0.4%	-60.5*	0.7%	-1.0%	-8.4%	i
COc1cccc(NC(=O)c2cc3c(=O)n(Cc4cccnc4)ccc3nc2C)c1	0.8%	nt	nt	nt	6.1%	i
CC(C)c1ccc(CNCc2ccccc2)cc1	14.1%[38.3 µM]	-51.0*	-5.1%	-0.1%	8.9%	i
COc1ccc(NC(=O)/C(N=Nc2cc(S(=O)(=O)Nc3ccc(OC)cc3)ccc2OC)=C(\C)O)cc1	12.8%	9.7	0.581µM*	-71.5%	-29.7%	?
COc1ccc(Cn2c(SCc3ccc(C(=O)NCc4cccs4)cc3)nc3ccncc32)cc1	1.3%	nt	nt	nt	-18.3%	?
COc1ccc(-c2cc(-c3cccs3)nc3sc(C#N)c(N)c23)cc1	16.4%	-7.9	16.4µM*	?	1.7%	nt
